# Measurements as given in PubChem BioAssay AID720540 (National Center for Advancing Translational Sciences (NCATS), 2013).
# The whole screen tested about 1,300 compounds, of which about 460 (35%) were called active. Not shown: some 39% with an inconclusive outcome. Calls come from the whole dose curve; as a rule, active = well fitted inhibition curve with a large enough effect; inconclusive = small, poorly fitted or top-dose-only effect; inactive = flat fitted curve, though single readings scatter. This is one part of the list.
# Molecular target: Protein phosphatase EYA2 (Homo sapiens) (UniProt O00167)
# Sequence (O00167 whole entry, looked up): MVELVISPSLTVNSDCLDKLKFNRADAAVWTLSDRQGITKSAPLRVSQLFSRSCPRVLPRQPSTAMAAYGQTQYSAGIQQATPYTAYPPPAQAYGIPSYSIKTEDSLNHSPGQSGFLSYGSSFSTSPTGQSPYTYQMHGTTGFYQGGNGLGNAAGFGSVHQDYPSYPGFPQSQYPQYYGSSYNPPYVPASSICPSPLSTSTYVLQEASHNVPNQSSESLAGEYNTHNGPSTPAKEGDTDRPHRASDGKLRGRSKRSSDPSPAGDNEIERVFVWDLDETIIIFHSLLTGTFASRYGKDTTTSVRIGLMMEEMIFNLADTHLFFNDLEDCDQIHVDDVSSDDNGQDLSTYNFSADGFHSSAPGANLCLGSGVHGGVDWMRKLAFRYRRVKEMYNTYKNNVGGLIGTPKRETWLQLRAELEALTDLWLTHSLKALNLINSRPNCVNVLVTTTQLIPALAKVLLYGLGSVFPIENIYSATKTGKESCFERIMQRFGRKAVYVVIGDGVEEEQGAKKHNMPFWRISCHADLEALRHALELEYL
# Test: qHTS for Inhibitors of the Phosphatase Activity of Eya2: Confirmatory Assay for Cherry-picked Compounds; note: nearly all actives have a fitted effect of over 65% in size;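 for activity change, negative = inhibition: 0% = DMSO wells and -100% = EGTA control giving full inhibition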
# Conditions: purified EYA2 phosphatase activity, qHTS confirmation; series mostly up to 46.1 µM; activity change, negative = inhibition: at the top concentration
# Method in brief: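 Eya2 (0.2 uM working solution) preincubated 10 min at room temperature with compound in pH 7.5 HEPES buffer with MgCl2, BSA, DTT. OMFP added (50 uM working solution), 10 min more; fluorescence 485/525 nm, normalized to EGTA and DMSO.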
# Potency is the fitted concentration of half-maximal effect.
SMILES,Potency,"activity change, negative = inhibition"
CN(C)c1ccc(/C=C2\C=Cc3cc(N)ccc32)cc1,8.49 µM (active),–
CCOC(=O)c1sc(NC(=O)CSc2nc(O)c(Cc3ccccc3)c(=O)[nH]2)nc1C,19 µM (active),–
Cc1cc(NS(=O)(=O)c2ccc(NC(=O)c3cc4c(=O)n5ccccc5nc4s3)cc2)nc(C)n1,8.49 µM (active),–
COc1cccc(/C=N/N2C(=O)CSC2=S)c1O,0.478 µM (active),–
COc1ccc(-c2cn3c(C)c(C(=O)NCc4ccc5c(c4)OCO5)sc3n2)cc1,–,-15.9% (inactive)
Cc1ccc(-c2csc(N3CCN(CCCn4c(C(F)(F)F)nc5ccccc54)CC3)n2)cc1,–,-22.1% (inactive)
Cc1ccc(Nc2nc(-c3cccnc3)nc3ccccc23)cc1,–,-29.8% (inactive)
CCN(CC)c1ccc(/C=N/N2CCN(Cc3ccccc3Cl)CC2)cc1,7.57 µM (active),–
C[C@@]12CCC=C[C@H]1[C@H](c1ccc3ccccc3c1/C=C/c1ccccc1)N(Cc1ccccc1)C2=O,–,-29.4% (inactive)
CC1=CC(=O)Nc2ncccc2O1,19 µM (active),–
CC1CCCCC1Nc1nc2ccc(Cl)cc2n2cnnc12 (stereo not drawn),–,-24% (inactive)
Nc1nc2c(c(=O)[nH]1)C(c1ccccc1)C1=C(N2)c2ccccc2C1=O (stereo not drawn),1.69 µM (active),–
NC(=O)c1c(NC(=O)c2ccc(N3C(=O)CCC3=O)cc2)sc2c1CCCC2,1.51 µM (active),–
Cc1cc(OC(=O)c2ccc(Cl)cc2)cc(=O)n1C,2.39 µM (active),–
COc1cnc(-c2ccccn2)nc1Oc1ccc(C(C)(C)C)cc1,3.79 µM (active),–
Cc1ccc(NC(=O)c2[nH]cnc2C(=O)NN)cc1,15.1 µM (active),–
N/C(=N\OC(=O)c1ccc2ccccc2c1)c1ccncc1,–,-24.1% (inactive)
COc1ccc(C(CCNCc2ccc(N(C)C)cc2)C(C)C)cc1 (stereo not drawn),8.49 µM (active),–
CSCCC(=O)Nc1nc(-c2ccccn2)cs1,19 µM (active),–
O=S(=O)(O)c1ccc(O)c2cc(Nc3ccccc3)ccc12,7.57 µM (active),–
COc1cc(CNC(=O)Nc2nc(C(N)c3ccccc3)cs2)cc(OC)c1OC (stereo not drawn),19 µM (active),–

SMILES,Potency,"activity change, negative = inhibition"
Cc1ccc(Nc2nc(NCCO)nc3c2cnn3C)cc1Cl,7.57 µM (active),–
CC(C)c1ccc2oc(-c3ccc(NC(=O)c4ncn[nH]4)cc3)nc2c1,16.9 µM (active),–
CCn1c(C)cc(/C=C2/SC(=O)N(C(C)C(=O)OC)C2=O)c1C (stereo not drawn),–,-22.8% (inactive)
CCC(=O)NC(=S)Nc1ccc(NC(=O)COc2ccc([N+](=O)[O-])cc2)cc1,–,-14.9% (inactive)
O=C(Oc1ccc(C(=S)N2CCOCC2)cc1)c1cccc([N+](=O)[O-])c1,7.57 µM (active),–
O=C1C(N2CCOCC2)=Cc2cccc3cccc1c23,19 µM (active),–
CC1CCN(CC2C(=O)O[C@@H]3C[C@@]4(C)CCC[C@H](C)C4=C[C@H]23)CC(C)(C)C1 (stereo partly drawn),–,-19.1% (inactive)
Cc1ccc(NC(=O)c2cc(=O)c3ccccc3o2)cc1S(=O)(=O)N1CCCCC1,12 µM (active),–
COc1cccc(N2CCN(c3ccc4nnc(CCC(=O)Nc5cccc(C(C)=O)c5)n4n3)CC2)c1,–,-6.09% (inactive)
COc1ccc(C(=O)/C=C/Nc2ccc(S(=O)(=O)Nc3nc(C)cc(C)n3)cc2)cc1OC,13.5 µM (active),–
CC12CC3(C)CC(C)(C1)CC(C(=O)NC(=S)N1CCOCC1)(C2)C3,–,-20% (inactive)
Cc1ccccc1Nc1c(-c2ccccn2)nc2ccccn12,2.39 µM (active),–
S=C(NC1CC1)NC1CCCc2ccccc21 (stereo not drawn),–,-11.4% (inactive)
CC(C(=O)c1ccc(Br)cc1)[n+]1cccc2ccccc21 (stereo not drawn),–,24.3% (inactive)
O=S(=O)(NCCSCc1ccc(Cl)c(Cl)c1)c1ccc2c(c1)OCCO2,–,-18.2% (inactive)
Cc1c(C(=O)/C=C/N(C)C)nnn1-c1ccc(Cl)cc1Cl,–,-1.95% (inactive)
O=C(CSc1ccc(-c2ccccn2)nn1)N1CCCCC1,7.57 µM (active),–
COc1ccc(N)cc1-n1c(C)ccc1C,–,-0.42% (inactive)
CCC(C)Nc1ccc(NC(C)CC)cc1 (stereo not drawn),0.0953 µM (active),–
COc1cc(NC(=O)c2cccs2)c(OC)cc1NC(=O)CCC(=O)Nc1ccc2ncccc2c1,1.69 µM (active),–
COC(=O)c1ccccc1NC1=C/C(=N\S(=O)(=O)c2cccs2)c2ccccc2C1=O,1.69 µM (active),–

SMILES,Potency,"activity change, negative = inhibition"
CN(C)c1ccc(/C=C2\c3ccccc3-c3ccc(N(C)C)cc32)cc1,5.36 µM (active),–
Cc1c(CCC(=O)O)c(=O)oc2c(C)c(OCc3cc4c(cc3Cl)OCO4)ccc12,9.53 µM (active),–
COc1ccc(N2CCN(Cc3cc4c(cc3Br)OCCO4)CC2)cc1,15.1 µM (active),–
COc1ccccc1OCC(=O)Nc1ccc(C(=O)Nc2ccccc2C(=O)O)cc1,16.9 µM (active),–
CCN(CC)c1ccc(NC(=S)NC(=O)c2cccs2)cc1,13.5 µM (active),–
COc1cc(NC(=O)c2ccc(S(=O)(=O)N(C)c3ccccc3)cc2)cc(OC)c1,–,-25% (inactive)
CC(C)OCCCNC(=O)c1ccccc1NC(=O)C1=CSCCO1,–,-8.43% (inactive)
Cc1sc(NC(=O)C2=COCCO2)c(C(N)=O)c1C,7.57 µM (active),–
Cc1ccccc1OCCn1cc(C(=S)N2CCN(C)CC2)c2ccccc21,16.9 µM (active),–
COc1ccc(NC(=O)c2cc(-c3ccco3)nc3ccccc23)cn1,–,-26.4% (inactive)
N[C@@H](Cc1cnc[nH]1)C(=O)Nc1ccc2ccccc2c1,21.3 µM (active),–
COc1cc(NC(=O)c2cccs2)c(OC)cc1NC(=O)CCn1nnc2ccccc21,16.9 µM (active),–
Cc1ccc(NC(=S)N2CCc3[nH]c4ccccc4c3C2)cc1,–,-30% (inactive)
COc1ccc(-c2ccc(SCc3cccnc3)nn2)cc1OC,16.9 µM (active),–
Cc1c(CC(=O)NCCCC(=O)O)c(=O)oc2cc3occ(-c4ccccc4)c3cc12,19 µM (active),–
COc1cc(N(C)C)c(OC)cc1/C=C1\C=Cc2ccccc21,5.36 µM (active),–
O=c1cc2ncc(-n3cc([N+](=O)[O-])cn3)cn2[nH]1,–,-10.2% (inactive)
CC(=O)Nc1cc(=O)c2cccnc2[nH]1,15.1 µM (active),–
COC1=C(Nc2ccc(OC)cc2)C(=O)c2ccccc2C1=O,6.01 µM (active),–
NC(=O)C1CCN(c2oc(-c3cccs3)nc2S(=O)(=O)c2ccc(Br)cc2)CC1,–,-28.4% (inactive)
CC(C)[C@H](NC(=O)c1ccccc1)C(=O)NC1CCCCCCC1,–,-2.97% (inactive)
